IDE inh: human IDE inhibitors in live cells, primary screen, fluorescence polarization, HEK cells, FAbetaB substrate | hit rate 0.41% among 320,000 | Insulin-degrading enzyme (Homo sapiens), P14735 | AID 434962, 2010 | inhibition, % at 5.59 µM | FAbetaB cleavage;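 active = percent inhibition above the average of all tested compounds plus 3 SD, set per screening campaign, cut at about 16% in these data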;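 also: IDE supplied by intact live HEK cells; FP after avidin binding of uncleaved biotin substrate so inhibition keeps polarization high; 0% = DMSO wells and 100% = 60 µM reference IDE inhibitor Ii1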
Rin1-Abl PPI inh: inhibitors of Rin1-Abl protein binding, primary screen, biochemical, TR-FRET; Tyrosine-protein kinase ABL1 (Homo sapiens) + Ras and Rab interactor 1 (Homo sapiens), …; inhibition, % at 7.35 µM; hit rate 0.4% among 360,000; AID 588664, 2011; in the data active = inhibition above about 5%, passing the limit was not always enough
IDE cell activ: human IDE activators in live cells, primary screen, fluorescence polarization, HEK cells, FAbeta-B substrate; Insulin-degrading enzyme (Homo sapiens), P14735; FAbeta-B cleavage; 0% vehicle, 100% cell-free pure enzyme wells; activation, % at 5.96 µM; hit rate 0.073% among 340,000; AID 493087, 2011;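 active = activation above the mean of all tested compounds plus 3 SD, set per screening campaign, cut at about 17% in these data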
Calb FLC: C. albicans growth inhibition with fluconazole, primary screen, CaCi-2 strain, Alamar Blue fluorescence; growth inhibition, % (test concentration not listed); AID 1979, 2009; C. albicans CaCi-2 (fluconazole-resistant clinical isolate) + fluconazole, 48 h; hit rate 0.57% among 300,000;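 active = growth inhibition above about 58% in most replicates, limit read from the data, passing the limit was not always enough; inconclusive = exactly half the replicates above a set limit; inactive = most replicates below a set limit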;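 also: all wells also contain fluconazole at 8 µg/ml as a sub-toxic cotreatment; 0% = median of DMSO wells and 100% = median of geldanamycin control wells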
Rpn11 block: Rpn11 (PSMD14) deubiquitinase inhibitors, primary screen, biochemical, fluorescence polarization, uHTS; 26S proteasome non-ATPase regulatory subunit 14 (Homo sapiens), O00487; inhibition, % at 20 µM; human 26S proteasome, Ub4-pepOG fluorescence polarization; 20S core pre-blocked with epoxomicin; hit rate 0.59% among 360,000;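 active = inhibition at 20 µM, scaled to each plate's controls, above about 33%, limit read from the data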
Target sequence (O00487 whole entry, looked up): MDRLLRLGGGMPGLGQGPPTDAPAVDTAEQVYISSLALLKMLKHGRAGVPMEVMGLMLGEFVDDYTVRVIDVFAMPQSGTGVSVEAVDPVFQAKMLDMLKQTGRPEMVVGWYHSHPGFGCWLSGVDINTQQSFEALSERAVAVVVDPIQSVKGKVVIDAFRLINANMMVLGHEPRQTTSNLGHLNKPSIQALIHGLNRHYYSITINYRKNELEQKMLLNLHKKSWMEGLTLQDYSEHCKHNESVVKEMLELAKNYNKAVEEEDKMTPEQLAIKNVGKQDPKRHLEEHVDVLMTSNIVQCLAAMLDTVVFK
TPT1 inhibitor: Candida albicans TPT1 enzyme inhibitors, primary screen, biochemical, fluorescence polarization | tRNA 2'-phosphotransferase TPT1 (Candida albicans SC5314) | recombinant caTPT1, FP RNA substrate dephosphorylation | inhibition, % at 5 µM | hit rate 0.81% among 300,000;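 active = inhibition above the mean of all tested compounds plus 3 SD, set per screening campaign, cut at about 24% in these data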;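 also: plate controls were DMSO alone for no effect and ferristatin control at 100 nM for full effect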
caTPT1 confirm: Candida albicans TPT1 inhibitors, confirmation, biochemical, fluorescence polarization, triplicate; shares compounds with TPT1 inhibitor; recombinant caTPT1, RNase T1 coupled; inhibition, % at 5 µM; hit rate 74% among 2,400;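 active = inhibition above the primary screen limit, the mean inhibition of all tested compounds plus 3 SD, cut at about 25% in these data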
RNase T1 counter: RNase T1 inhibitors, counter-screen for TPT1 inhibitor project, biochemical, fluorescence polarization; RNase T1 cleavage, 1536-well; hit rate 83% among 2,400; shares compounds with TPT1 inhibitor; AID 2153, 2009; inhibition, % at 5 µM;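 active = inhibition above the solvent-only control well mean plus 3 SD, limit set per screening run, cut at about 23% in these data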;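 also: plate controls were DMSO wells with enzyme for no effect and wells without RNase T1 for full effect; inhibitors block cleavage so intact labeled substrate keeps polarization high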
Target sequence (P00651 whole entry, looked up): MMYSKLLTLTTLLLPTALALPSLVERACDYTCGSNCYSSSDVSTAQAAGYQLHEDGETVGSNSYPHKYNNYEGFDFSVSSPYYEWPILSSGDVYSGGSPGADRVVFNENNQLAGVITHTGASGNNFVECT
* = called active by the depositor; ? = inconclusive; nt = not tested or not shown. Sampled rows, rich in hits. Any-hit rate of the full collection: about 2.3%.

SMILES | IDE inh | Rin1-Abl PPI inh | IDE cell activ | Calb FLC | Rpn11 block | TPT1 inhibitor | caTPT1 confirm | RNase T1 counter
COC(=O)C1=C(c2ccc(S(C)(=O)=O)cc2)C[C@@H]2CC[C@H]1N2C(=O)NCCO | -2 | 4 | 2 | 7 | 0 | 0 | nt | nt
O=C(c1cccn2c(=O)c3cc(Br)ccc3nc12)N1CCC2(CC1)OCCO2 | 6 | -3 | -29 | 2 | -4 | 1 | nt | nt
Cc1cc(C)cc(-n2c(C)cc(/C=C3\C(=O)NC(=O)N(C)C3=O)c2C)c1 | -1 | -3 | 2 | 2 | 7 | 5 | nt | nt
CCOC(=O)c1c(/N=C/c2c(O)n(-c3cccc(C)c3)c(=O)[nH]c2=O)sc2c1CCCC2 | 9 | 0 | -2 | -12 | 32 | 17 | nt | nt
Cc1ccc(N2C(=O)/C(=C/c3ccc(CN(CCC#N)S(C)(=O)=O)o3)C(=O)NC2=S)cc1 | 4 | 5.2* | 0 | 11 | 35 | 36* | 26* | 37*
Cc1ccc(-n2c(O)c(C=NCCC3=CCCCC3)c(=O)[nH]c2=O)cc1 | 6 | 0 | 3 | -7 | -5 | 3 | nt | nt
CCOc1ccc(-n2c(O)c(C=Nc3ccc(N(CC)CC)cc3)c(=O)[nH]c2=O)cc1 | 2 | -5 | 1 | ? | -50 | 31* | 42* | 56*
CC1CCC(N2CCN(C(=O)COc3ccccc3)CC2)CC1 (stereo not given) | 2 | 2 | 0 | 3 | 9 | -1 | nt | nt
O=C1NC(=O)N(Cc2ccccc2)C(=O)/C1=C/C=C/c1ccco1 | 7 | 2 | -21 | 6 | nt | 75* | 50* | 68*
CN(CC#CCN1CCCC1)C(=O)c1cccc(Cl)c1 | 4 | -3 | -3 | -6 | -3 | -4 | nt | nt
COC(=O)Cn1cc(/C=C2\C(=O)NC(=O)N(c3ccc(OC)cc3)C2=O)c2ccccc21 | -3 | 2 | -3 | 1 | 10 | 25* | -13 | 4
COc1ccc(N2C(=O)/C(=C/c3ccc(N(C)C)o3)C(=O)NC2=S)cc1 | 16 | -14 | -17 | 5 | nt | 134* | 142* | 138*
CCOc1cccc(N2C(=O)/C(=C/c3ccco3)C(=O)NC2=S)c1 | -1 | -1 | 4 | -5 | nt | 20 | nt | nt
O=C(O)Cn1cc(/C=C2\C(=O)NC(=O)N(c3ccc(F)cc3)C2=O)c2ccccc21 | nt | nt | nt | -4 | nt | nt | nt | nt
COc1cc(OC)c(OC)cc1/C=C1/C(=O)NC(=O)N(Cc2ccccc2)C1=O | 3 | -2 | 9 | -1 | 0 | 26* | 30* | 41*
CCOC(=O)c1sc(/N=C/c2c(O)n(-c3ccccc3)c(=O)[nH]c2=O)c(C#N)c1C | 1 | 1 | -1 | -4 | 34 | 32* | 17 | 20
COc1ccc(/C=C2/C(=O)N(Cc3ccco3)C(=O)N(C(C)C)C2=O)cc1 | 1 | -5 | -5 | nt | 171* | 57* | 13 | 18
Cc1nn(CC(C)C)c(Cl)c1C(=O)NC1CCCC1 | nt | -1 | nt | nt | -1 | nt | nt | nt
COc1cccc(N2C(=O)/C(=C/c3ccc(C)o3)C(=O)NC2=S)c1 | 5 | 6 | 1 | 4 | nt | 35* | 35* | 44*
CCn1c(O)c(C(=O)CC2NCCc3ccccc32)c(=O)n(CC)c1=S (stereo not given) | 4 | -6 | -10 | nt | 110* | 62* | 56* | 68*
CCOC(=O)c1cccc(C2=C(CNC(=O)c3cccnc3)[C@H]3CC[C@@H](C2)N3Cc2ccccc2)c1 | nt | -1 | nt | nt | -14 | nt | nt | nt
CCN(CC)c1ccc(/C=C2/C(=O)NC(=O)N(Cc3ccco3)C2=O)cc1 | -1 | -3 | -8 | -3 | 33 | 48* | 94* | 107*
COc1ccc(OC(=O)N(C)C[C@@H]2OCc3cnnn3CCCC(=O)N([C@@H](C)CO)C[C@@H]2C)cc1 | nt | 0 | nt | nt | -7 | nt | nt | nt
CCN(CC)c1ccc(N=Cc2c(O)n(-c3ccccc3)c(=O)[nH]c2=O)cc1 | -1 | 4 | -8 | 21 | -1 | 39* | 59* | 71*
O=C1NC(=O)N(Cc2ccccc2)C(=O)/C1=C/c1cnn(-c2ccccc2)c1 | 4 | nt | nt | -7 | nt | 15 | nt | nt
SMILES | IDE inh | Rin1-Abl PPI inh | IDE cell activ | Calb FLC | Rpn11 block | TPT1 inhibitor | caTPT1 confirm | RNase T1 counter
CCc1nnc(NS(=O)(=O)c2ccc(N=Cc3c(O)n(-c4ccc(Cl)cc4)c(=O)[nH]c3=O)cc2)s1 | 2 | 3 | 50* | 23 | 10 | 40* | 8 | 14
Cn1ccc(NC(=O)CCl)n1 | 3 | 0 | -4 | 3 | -2 | -1 | nt | nt
COCCNC(=O)Cn1cc(/C=C2\C(=O)NC(=O)N(c3ccccc3F)C2=O)c2ccccc21 | 2 | 2 | -8 | 0 | 5 | 27* | 10 | 19
CCN(CC)c1ccc(N=Cc2c(O)n(-c3ccccc3C)c(=O)[nH]c2=O)cc1 | 0 | 4 | -8 | ? | 64* | 69* | 72* | 84*
CCN1C(=O)C(=C/C=C/c2ccco2)C(=O)N(CC)C1=S | 7 | 1 | -17 | nt | nt | 81* | 100* | 104*
CCCNC(=O)c1c(N)n(CC2CCCO2)c2nc3ccccc3nc12 (stereo not given) | 7 | 3 | 3 | -2 | 9 | 1 | nt | nt
CCCc1nc2ccc(Br)cc2c(=O)n1-c1ccc([N+](=O)[O-])c(C(F)(F)F)c1 | 0 | -1 | -4 | 27 | -5 | -6 | nt | nt
COC(=O)C1=C(c2ccc(C(C)=O)cc2)C[C@@H]2CC[C@H]1N2C(=O)NCc1ccco1 | 1 | 0 | 2 | nt | -11 | nt | nt | nt
O=C(N/N=C/c1c(O)n(Cc2ccccc2)c(=O)[nH]c1=O)c1ccccc1O | -2 | 0 | 5 | ? | 14 | 5 | nt | nt
COc1ccc(N2C(=O)NC(=O)/C(=C\c3cn(C)c4ccccc34)C2=O)cc1 | 3 | 2 | -1 | 2 | nt | 67* | 68* | 71*
CC(C)c1ccc(N2C(=O)NC(=O)/C(=C\C=C\c3ccco3)C2=O)cc1 | 11 | nt | nt | -1 | nt | 130* | 110* | 106*
CC(C)(C)C(=O)O[C@H]1CC[C@@]2(C)C(=CC(=O)C3C2CC[C@]2(C)C(=O)[C@H](O)CC32)C1 (stereo not given in full) | 8 | -1 | 2 | nt | -2 | nt | nt | nt
COc1ccc2[nH]cc(C3=CCNCC3)c2c1 | 9 | nt | nt | nt | nt | 52* | 61* | 72*

Screening data from PubChem BioAssay.
